High-throughput results as filed in PubChem.
Tgondii IFNg: T. gondii growth inhibition with IFN-gamma, primary screen, cell-based | Toxoplasma gondii growth in IFN-gamma-treated host cells; active compounds read low | activity change, negative = inhibition, % (test concentration not listed) | AID 1259416, 2018 | 69,000 compounds, 3.8% hits; in the data active = activity change below about -70%, passing the limit was not always enough;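 note: host cells are HeLa cells infected with Toxoplasma gondii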
* marks the source's active call; other numbers are inactive results; ! = not confirmed by another sample. The sample as a whole holds a higher share of hits than the screen did.

SMILES	Tgondii IFNg
C[C@]12CC[C@H]3[C@@H](CC[C@]4(O)C[C@@H](O)CC[C@]34C=O)[C@@]1(O)CC[C@@H]2C1=CC(=O)OC1	-63
CN1C[C@@H]2c3nc(N(C)C)ncc3CS(=O)(=O)[C@H]2C1	44
CC(C)(C)n1cc(C2=CCN(Cc3ccc4c(c3)OCO4)CC2)cn1	21
Cc1noc2ccc(C3NCCc4[nH]cnc43)cc12 (stereo unspecified)	-3
Cc1noc(C)c1C(=O)N1C[C@@H]2CCN[C@@H]2C1	58
COCc1cncc2c1CCN(CC(C)C)C2	-2
COCC12CCCOC1CCN(Cc1c(C)noc1C)C2 (stereo unspecified)	0
CC(C)=Cc1nc(-c2c(C)ncc3c2CCNC3)no1	-10
CC[C@H]1CN2CCC1C[C@@H]2[C@@H](O)c1ccnc2ccc(OC)cc12 (stereo partly specified)	-78*!
O=[N+]([O-])c1ncc[nH]1	-20
COc1ccc(OC)c(NC(=O)c2cc3cccnc3n(Cc3ccc(Cl)cc3)c2=O)c1	29
C[C@]12CC[C@H](O)C[C@H]1CC[C@@H]1[C@@H]2CC[C@]2(C)[C@@H](C3=CC(=O)OC3)CC[C@]12O	-85*
c1ccc2c3c([nH]c2c1)CNCC3	-1
c1cncc(CN2CCC3(C2)CN(Cc2ccsc2)C3)c1	-1
COC(=O)C1=C(C)NC(C)=C(C(=O)OC)C1c1ccccc1[N+](=O)[O-]	-65
O=C(NCc1ccccn1)[C@]12CNC[C@H]1COC2	3
Cc1[nH]c2ccccc2c1CN(C)C	13
C/C=C(\C)C(=O)N[C@@H](c1ccccc1)[C@@H](O)C(=O)O[C@H]1C[C@@]2(O)[C@@H](OC(=O)c3ccccc3)[C@@H]3[C@]4(OC(C)=O)CO[C@@H]4C[C@H](O)[C@@]3(C)C(=O)[C@H](OC(C)=O)C(=C1C)C2(C)C	-89*
O=C1[C@H]2CN(Cc3ccco3)C[C@H]2CN1c1cncnc1	-14
Cc1cc(C)cc(NC(=O)c2cc3cccnc3n(Cc3ccc(F)cc3)c2=O)c1	-1
C[C@]12CCC3c4ccc(OC(=O)N(CCCl)CCCl)cc4CCC3C1CC[C@@H]2O (stereo partly specified)	-65
NS(=O)(=O)c1ccc(CCNC(=O)c2cc3cccnc3n(Cc3ccc(F)cc3)c2=O)cc1	-88*
CCN1CCOCC2(CCC(CNc3cc(N(C)C)ncn3)O2)C1 (stereo unspecified)	-3
CCCN(CCC)C1CCc2ccc(O)cc2C1 (stereo unspecified)	-76*!
C[C@@H]1CC[C@@]2(OC1)O[C@H]1C[C@H]3[C@@H]4CC=C5C[C@H](O[C@@H]6O[C@@H](CO)[C@@H](O[C@@H]7O[C@@H](C)[C@H](O)[C@@H](O)[C@@H]7O)[C@H](O)[C@H]6O[C@@H]6O[C@@H](C)[C@H](O)[C@@H](O)[C@H]6O)CC[C@]5(C)[C@@H]4CC[C@]3(C)[C@@H]1[C@H]2C	-68
SMILES	Tgondii IFNg
O=C(NC1CCCCCCC1)c1cn(CC2CCCO2)cc(C(=O)N2CCc3ccccc3C2)c1=O (stereo unspecified)	-11
Cc1ccc(CNC(=O)c2cc3cccnc3n(Cc3ccc(F)cc3)c2=O)cc1	-8
C[C@]12CC[C@H](O)C[C@H]1CC[C@@H]1[C@@H]2C[C@@H](O)[C@]2(C)[C@@H](C3=CC(=O)OC3)CC[C@]12O	-87*
N#Cc1ccccc1NC(=O)c1cc2cccnc2n(Cc2ccccc2F)c1=O	-8
O=C(NC(=O)c1c(F)cccc1F)Nc1cc(Cl)c(OC(F)(F)C(F)C(F)(F)F)cc1Cl (stereo unspecified)	-76*
C/C=C/c1ccc2c(c1)OCO2	10
Fc1ccc(C(OCCN2CCN(CCCc3ccccc3)CC2)c2ccc(F)cc2)cc1	14
CN1C(=O)N(C)C(=O)C2(Cc3ccccc3N3CCOCC32)C1=O (stereo unspecified)	20
CC(=O)[C@H]1CC[C@H]2[C@@H]3CC[C@H]4C[C@H](O)CC[C@]4(C)[C@H]3C(=O)C[C@]12C	17
O=C(NCc1cc(F)cc(F)c1)c1c(O)c2cccnc2n(Cc2ccccc2)c1=O	-103*
CCOCc1cncc2c1CCN(S(=O)(=O)c1cccs1)C2	-11
COc1ccc2c(c1)C1(CCN(C(=O)C3(c4ccccc4)CCCC3)CC1)CC2CC(=O)O (stereo unspecified)	-15
CO[C@@H]1C(O)[C@H](O[C@H]2CC[C@@]3(C=O)[C@H](CC[C@@H]4[C@@H]3CC[C@]3(C)[C@@H](C5=CC(=O)OC5)CC[C@]43O)C2)OC(C)[C@@H]1O (stereo partly specified)	-75*
CCCN1C(=O)C(C(=O)/C=C/c2ccc(C)cc2)C2c3ccccc3OC13CCCCC23 (stereo unspecified)	4
c1ccc(CN2C[C@H]3OCCN(CC4CCCO4)[C@H]3C2)nc1 (stereo partly specified)	38
CC(Cc1ccccn1)NC1CCN(c2ccc(C(=O)N3CCc4ccccc4C3)cc2)CC1 (stereo unspecified)	-7
CCOc1ccc(/C=C/C(=O)C2C(=O)NC34CCCCC3C2c2ccccc2O4)cc1OC (stereo unspecified)	-80*
O=C(NCc1cccc(Cl)c1)c1c(O)c2cccnc2n(Cc2ccccc2)c1=O	-107*
C/C(=C\c1csc(C)n1)[C@H]1C[C@@H]2O[C@]2(C)CCC[C@H](C)[C@H](O)[C@@H](C)C(=O)C(C)(C)[C@H](O)CC(=O)O1	-75*
O=C(Nc1ccccc1)c1cc2cccnc2n(Cc2ccc(F)cc2)c1=O	78
NC1=NC(=O)N2CC12 (stereo unspecified)	10
Cc1cc(Br)ccc1NC(=O)c1cc2cccnc2n(Cc2ccccc2F)c1=O	96
Cc1ccc(CNC(=O)c2cc3cccnc3n(Cc3ccccc3F)c2=O)cc1	40
c1cncc(-c2ccc(C3[C@H]4CNC[C@@H]3N4CC3CC3)cc2)c1 (stereo partly specified)	-2
CC[N+](CC)(CCCNC1=CC(=O)C(NCCC[N+](CC)(CC)Cc2ccccc2)=CC1=O)Cc1ccccc1	-3
SMILES	Tgondii IFNg
CC(C)[C@@]1(NC(=O)[C@@H]2C[C@@H]3c4cccc5[nH]cc(c45)C[C@H]3N(C)C2)O[C@@]2(O)[C@@H]3CCCN3C(=O)[C@H](Cc3ccccc3)N2C1=O	-66
C[C@H]1CCCC(=O)CCC/C=C/c2cc(O)cc(O)c2C(=O)O1	-4
CN1CCC2=C(C1)c1ccccc1Cc1ccccc12	12
CN(C)CCCNC(=O)c1cc2cccnc2n(Cc2ccccc2)c1=O	-6
CC(C)CNC(=O)C1CC2CN(Cc3ccncc3)CC1O2 (stereo unspecified)	-1
Fc1ccc(C(OCCN2CCCC2)c2ccc(Br)cc2)cc1 (stereo unspecified)	-62
CC(NC(=O)c1cc2cccnc2n(Cc2ccc(F)cc2)c1=O)c1ccccc1 (stereo unspecified)	-115*
COc1ccc(OC)c(C(O)C(C)NC(C)(C)C)c1 (stereo unspecified)	9
Cc1nc(CN2CCN3C[C@@H](OCc4ccccn4)C[C@@H]3C2)cs1	-2
S=C(NC1CCCCC1)N1CCC(c2cnc[nH]2)CC1	8
CC(=O)N1CC[C@@]2(CN(C)C[C@@H]2COCc2ccccn2)C1	-1
O=C(NCCC(c1ccccc1)c1ccccc1)c1cc2cccnc2n(Cc2ccc(F)cc2)c1=O	-83*
c1ccc(CN2CC[C@H]3[C@@H]2CCN3Cc2cccs2)nc1	-14
Cc1ncc2c(c1C(=O)O)CCN(Cc1cccs1)C2	0
